Reference: the supplement of paper PMC11732987, “Enantioselective OTUD7B fragment discovery through chemoproteomics screening and high-throughput optimisation” (Communications Chemistry, 2025)

Columns and labels:
Test in all cases: log2 ratio of Biotin-Ahx-Ub-VS probe labelling (fragment/DMSO); higher = less target engagement (more negative = stronger competition), active = hit call of the paper (q ≤ 0.05, log2 ratio ≤ -1)
Conditions in all cases: compound concentration: 200 uM; treatment time: 3 h
ALG13 = target: T1, ALG13 (UniProt Q9NP73)
T1 sequence (whole entry): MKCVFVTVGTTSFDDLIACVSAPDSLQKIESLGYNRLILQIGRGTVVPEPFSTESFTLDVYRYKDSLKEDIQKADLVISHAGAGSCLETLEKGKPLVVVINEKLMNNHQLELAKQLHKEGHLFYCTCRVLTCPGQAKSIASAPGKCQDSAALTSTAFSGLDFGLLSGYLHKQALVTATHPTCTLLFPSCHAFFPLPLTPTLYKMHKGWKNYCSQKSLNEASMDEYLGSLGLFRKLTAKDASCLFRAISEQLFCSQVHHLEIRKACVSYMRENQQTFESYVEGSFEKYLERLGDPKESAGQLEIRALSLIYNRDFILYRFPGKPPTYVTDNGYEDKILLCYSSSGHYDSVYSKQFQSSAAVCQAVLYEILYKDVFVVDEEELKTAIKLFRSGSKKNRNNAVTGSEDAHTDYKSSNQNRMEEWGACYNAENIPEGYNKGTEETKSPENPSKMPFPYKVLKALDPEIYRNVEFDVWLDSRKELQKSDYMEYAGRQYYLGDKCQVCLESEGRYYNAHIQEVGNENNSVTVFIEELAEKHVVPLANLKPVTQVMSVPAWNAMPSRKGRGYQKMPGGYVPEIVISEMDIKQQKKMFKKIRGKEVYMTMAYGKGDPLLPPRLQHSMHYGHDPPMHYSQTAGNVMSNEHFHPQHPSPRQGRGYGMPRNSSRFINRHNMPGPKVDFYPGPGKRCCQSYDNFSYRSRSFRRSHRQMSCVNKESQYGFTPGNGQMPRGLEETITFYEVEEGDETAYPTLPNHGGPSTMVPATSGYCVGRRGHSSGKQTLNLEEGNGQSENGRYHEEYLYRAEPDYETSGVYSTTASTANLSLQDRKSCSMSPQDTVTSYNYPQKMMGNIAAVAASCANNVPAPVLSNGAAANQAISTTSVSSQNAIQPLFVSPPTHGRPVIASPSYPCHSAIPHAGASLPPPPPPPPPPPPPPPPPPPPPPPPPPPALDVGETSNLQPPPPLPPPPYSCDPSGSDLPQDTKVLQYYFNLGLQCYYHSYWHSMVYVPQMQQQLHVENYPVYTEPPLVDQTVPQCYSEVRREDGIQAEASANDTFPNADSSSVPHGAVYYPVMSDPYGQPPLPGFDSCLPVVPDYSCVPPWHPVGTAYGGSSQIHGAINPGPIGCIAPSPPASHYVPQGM
Summary of the method: (§1)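 Fragment (200 µM) or vehicle was incubated for 3 h with triplicate HEK293T lysate samples of 495 µg, which were then treated with Biotin-Ahx-Ub-VS at 0.5 µM final for 1 h. Labelled DUBs were enriched on NeutrAvidin, digested with LysC and trypsin, and analysed by diaPASEF LC-MS/MS. Values are average log2 fragment/vehicle ratios from an unpaired t-test on global-median-normalised Spectronaut label-free quantities, using proteins with ≥2 unique peptides.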

ATXN3 = ATXN3 (UniProt P54252)
Sequence of ATXN3 (P54252 whole entry): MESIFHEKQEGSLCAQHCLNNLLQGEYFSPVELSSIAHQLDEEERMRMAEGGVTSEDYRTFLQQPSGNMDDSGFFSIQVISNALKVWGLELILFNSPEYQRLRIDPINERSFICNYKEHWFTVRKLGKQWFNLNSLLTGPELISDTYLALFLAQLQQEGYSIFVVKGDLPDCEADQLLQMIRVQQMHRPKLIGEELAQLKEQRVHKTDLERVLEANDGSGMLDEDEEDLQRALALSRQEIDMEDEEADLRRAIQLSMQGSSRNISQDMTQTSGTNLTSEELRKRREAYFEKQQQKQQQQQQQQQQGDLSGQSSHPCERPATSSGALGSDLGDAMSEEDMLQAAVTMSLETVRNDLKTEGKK
Summary of the method: as §1

BAP1 = target: T2, BAP1 (UniProt Q92560)
T2 sequence (whole entry): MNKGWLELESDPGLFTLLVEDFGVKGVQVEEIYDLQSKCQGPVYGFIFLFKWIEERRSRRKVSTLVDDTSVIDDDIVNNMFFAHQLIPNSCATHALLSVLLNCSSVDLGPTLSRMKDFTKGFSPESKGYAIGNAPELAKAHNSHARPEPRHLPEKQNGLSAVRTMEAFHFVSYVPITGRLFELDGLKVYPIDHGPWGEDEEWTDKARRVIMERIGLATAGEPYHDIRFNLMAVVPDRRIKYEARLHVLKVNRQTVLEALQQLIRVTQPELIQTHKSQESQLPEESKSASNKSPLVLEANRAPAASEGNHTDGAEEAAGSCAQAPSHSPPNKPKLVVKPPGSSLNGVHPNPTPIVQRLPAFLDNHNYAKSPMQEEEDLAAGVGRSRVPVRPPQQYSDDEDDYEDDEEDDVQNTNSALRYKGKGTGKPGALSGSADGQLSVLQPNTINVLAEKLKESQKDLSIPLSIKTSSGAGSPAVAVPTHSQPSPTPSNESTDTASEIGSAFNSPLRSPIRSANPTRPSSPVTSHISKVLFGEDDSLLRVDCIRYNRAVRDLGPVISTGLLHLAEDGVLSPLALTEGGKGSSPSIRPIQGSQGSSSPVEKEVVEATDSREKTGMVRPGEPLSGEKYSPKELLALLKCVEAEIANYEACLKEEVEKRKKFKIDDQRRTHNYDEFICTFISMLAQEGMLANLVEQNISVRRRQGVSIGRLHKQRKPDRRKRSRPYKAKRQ
Summary of the method: as §1

EIF3F = EIF3F (UniProt O00303)
Sequence of EIF3F (O00303 whole entry): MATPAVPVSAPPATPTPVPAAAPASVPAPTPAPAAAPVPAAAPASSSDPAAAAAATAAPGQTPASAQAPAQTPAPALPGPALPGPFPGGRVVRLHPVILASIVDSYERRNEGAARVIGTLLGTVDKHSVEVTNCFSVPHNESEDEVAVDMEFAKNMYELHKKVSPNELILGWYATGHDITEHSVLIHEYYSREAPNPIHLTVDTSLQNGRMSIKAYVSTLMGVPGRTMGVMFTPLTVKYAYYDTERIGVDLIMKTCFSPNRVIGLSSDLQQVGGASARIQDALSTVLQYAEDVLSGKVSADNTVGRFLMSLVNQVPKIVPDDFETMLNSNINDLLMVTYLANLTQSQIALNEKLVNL
Summary of the method: as §1

EIF3H = EIF3H (UniProt O15372)
Sequence of EIF3H (O15372 whole entry): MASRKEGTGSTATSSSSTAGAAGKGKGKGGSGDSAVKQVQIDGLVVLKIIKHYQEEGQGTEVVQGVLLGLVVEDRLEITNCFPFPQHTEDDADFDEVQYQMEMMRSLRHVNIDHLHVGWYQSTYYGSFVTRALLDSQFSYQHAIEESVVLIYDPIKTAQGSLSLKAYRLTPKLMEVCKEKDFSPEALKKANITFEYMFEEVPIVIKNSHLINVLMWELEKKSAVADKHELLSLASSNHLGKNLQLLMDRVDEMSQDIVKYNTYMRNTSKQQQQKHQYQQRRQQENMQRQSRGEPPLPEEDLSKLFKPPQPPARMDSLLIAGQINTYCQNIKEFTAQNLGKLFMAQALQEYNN
Summary of the method: as §1

FAM105A = target: T3, FAM105A (UniProt Q9NUU6)
T3 sequence (whole entry): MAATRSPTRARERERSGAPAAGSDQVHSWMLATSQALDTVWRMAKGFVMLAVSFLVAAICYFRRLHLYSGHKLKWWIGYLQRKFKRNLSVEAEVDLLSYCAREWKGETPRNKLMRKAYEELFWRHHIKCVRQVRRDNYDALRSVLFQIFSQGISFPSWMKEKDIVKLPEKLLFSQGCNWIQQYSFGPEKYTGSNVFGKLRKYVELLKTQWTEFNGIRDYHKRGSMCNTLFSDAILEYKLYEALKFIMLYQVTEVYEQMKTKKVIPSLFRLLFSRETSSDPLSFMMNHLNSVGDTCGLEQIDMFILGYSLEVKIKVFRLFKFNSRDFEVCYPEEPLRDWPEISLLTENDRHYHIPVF
Summary of the method: as §1

OTUB1 = OTUB1 (UniProt Q96FW1)
Sequence of OTUB1 (Q96FW1 whole entry): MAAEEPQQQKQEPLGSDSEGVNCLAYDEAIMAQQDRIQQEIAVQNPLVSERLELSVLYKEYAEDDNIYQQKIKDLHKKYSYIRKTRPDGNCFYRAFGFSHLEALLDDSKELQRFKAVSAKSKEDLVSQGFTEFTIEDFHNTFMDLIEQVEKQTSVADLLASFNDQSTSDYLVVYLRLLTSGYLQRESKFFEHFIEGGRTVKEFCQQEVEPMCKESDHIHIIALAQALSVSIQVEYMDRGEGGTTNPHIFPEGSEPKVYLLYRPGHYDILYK
Summary of the method: as §1

OTUD4 = target: T4, OTUD4 (UniProt Q01804)
T4 sequence (whole entry): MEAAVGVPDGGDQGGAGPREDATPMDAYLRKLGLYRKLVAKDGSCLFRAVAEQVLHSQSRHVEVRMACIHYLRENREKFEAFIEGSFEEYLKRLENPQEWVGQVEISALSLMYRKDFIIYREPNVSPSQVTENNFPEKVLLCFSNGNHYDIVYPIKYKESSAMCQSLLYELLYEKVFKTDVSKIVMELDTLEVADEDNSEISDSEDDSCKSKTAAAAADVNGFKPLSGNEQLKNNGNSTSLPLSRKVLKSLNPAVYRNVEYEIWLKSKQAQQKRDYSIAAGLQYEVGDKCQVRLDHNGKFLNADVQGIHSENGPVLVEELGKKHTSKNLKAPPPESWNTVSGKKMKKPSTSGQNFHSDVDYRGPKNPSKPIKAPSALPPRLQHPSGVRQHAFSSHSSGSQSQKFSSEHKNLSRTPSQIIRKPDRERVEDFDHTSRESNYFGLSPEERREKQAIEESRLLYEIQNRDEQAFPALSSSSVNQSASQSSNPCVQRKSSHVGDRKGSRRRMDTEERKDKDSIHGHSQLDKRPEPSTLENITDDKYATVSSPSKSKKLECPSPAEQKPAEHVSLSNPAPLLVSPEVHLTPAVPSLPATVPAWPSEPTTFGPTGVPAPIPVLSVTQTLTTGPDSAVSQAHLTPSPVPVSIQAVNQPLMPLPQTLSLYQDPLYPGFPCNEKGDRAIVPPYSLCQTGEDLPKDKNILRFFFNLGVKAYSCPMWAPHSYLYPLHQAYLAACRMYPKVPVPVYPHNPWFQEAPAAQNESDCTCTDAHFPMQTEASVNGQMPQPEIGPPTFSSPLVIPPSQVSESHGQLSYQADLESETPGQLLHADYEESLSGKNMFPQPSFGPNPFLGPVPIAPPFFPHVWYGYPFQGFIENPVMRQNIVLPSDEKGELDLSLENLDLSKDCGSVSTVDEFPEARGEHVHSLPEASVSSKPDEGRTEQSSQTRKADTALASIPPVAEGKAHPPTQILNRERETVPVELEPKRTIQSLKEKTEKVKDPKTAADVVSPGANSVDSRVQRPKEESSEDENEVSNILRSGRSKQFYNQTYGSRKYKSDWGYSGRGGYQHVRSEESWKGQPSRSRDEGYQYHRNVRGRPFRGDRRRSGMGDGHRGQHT
Summary of the method: as §1

OTUD5 = target: T5, OTUD5 (UniProt Q96G74)
T5 sequence (whole entry): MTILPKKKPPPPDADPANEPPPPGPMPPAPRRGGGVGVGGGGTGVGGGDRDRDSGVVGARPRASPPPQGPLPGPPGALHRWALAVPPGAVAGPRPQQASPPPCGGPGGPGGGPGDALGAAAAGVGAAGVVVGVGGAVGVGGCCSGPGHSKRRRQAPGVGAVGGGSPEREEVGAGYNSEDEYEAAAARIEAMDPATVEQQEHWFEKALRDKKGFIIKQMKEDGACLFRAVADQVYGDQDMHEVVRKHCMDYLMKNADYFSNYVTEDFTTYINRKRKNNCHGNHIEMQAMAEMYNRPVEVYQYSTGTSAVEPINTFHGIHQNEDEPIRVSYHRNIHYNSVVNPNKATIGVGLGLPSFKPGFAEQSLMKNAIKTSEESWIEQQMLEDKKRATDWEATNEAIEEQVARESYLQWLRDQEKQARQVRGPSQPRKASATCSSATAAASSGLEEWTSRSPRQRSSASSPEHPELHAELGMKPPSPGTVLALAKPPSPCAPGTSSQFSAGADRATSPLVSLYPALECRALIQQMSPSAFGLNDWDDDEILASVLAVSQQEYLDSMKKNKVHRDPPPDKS
Summary of the method: as §1

Measured: log2 ratio of Biotin-Ahx-Ub-VS probe labelling

Cc1ccc(N(CCC#N)C(=O)CCl)cc1C
active: OTUD4 -1.93
inactive: ALG13 -0.389 | ATXN3 -0.353 | BAP1 -0.735 | EIF3F -0.396 | EIF3H 0.219 | FAM105A -0.314 | OTUB1 -0.139 | OTUD5 -0.661
